Experiment [1] deals with Retinaldehyde dehydrogenase 3 (Homo sapiens) (UniProt P47895). Description: qHTS for Inhibitors of the Aldehyde Dehydrogenase Family (ALDH1A3) Primary screen (AID 2061315).
For experiment [2], the target named is Aldehyde dehydrogenase 1A1 (Homo sapiens) (UniProt P00352). Description: qHTS for Inhibitors of the Aldehyde Dehydrogenase Family (ALDH1A1) Confirmatory screens (AID 2061316). Further: potency means the concentration at half of the fitted maximal effect; nearly all actives have a fitted effect of over 65% in size. Background: Quantitative high-throughput screening tests each substance at several concentrations.

Each structure is given as a SMILES string. Records with an inconclusive call do not appear. Where a call stands in place of a potency, no number is given. Values without a mark were called inactive. Activity calls are given as the source filed them. The call rests on the fitted dose curve; in most records, active means well fitted inhibition curve with a large enough effect; inconclusive means small, poorly fitted or top-dose-only effect; inactive means no such curve, though single readings can be large or run the other way.

As for `Cc1ccc(C)c(SC2=N[S+](=O)([O-])c3cc(C(=O)Nc4ccc5ncccc5c4)ccc32)c1`, in experiment [1], the Potency result was “inactive”.

Turning to `O=C1CCc2cc([S+](=O)([O-])Nc3ccc(Cl)c(Cl)c3)c(NCCCO)cc2N1`, the Potency result in experiment [1] is “inactive”.

Regarding `O=C1CCCC2=C1C1(CCSCC1)N=C(Nc1nc3ccccc3o1)N2`, the Potency result in experiment [1] is “inactive”.

Regarding `O=S(=O)(Nc1nccs1)c1ccc(NCc2cccc(Br)c2O)cc1`, the Potency entry in experiment [1] was “inactive”.

As to `CC(=O)NC(c1ccco1)c1cc(Cl)c2ccc(N(C)C)nc2c1O` (stereo not drawn), in experiment [1], the Potency entry is “inactive”.

`COc1cc(-c2ccc3ncnc(NCc4cccs4)c3c2)cc(OC)c1OC`: the Potency entry in experiment [1] was “inactive”.

Take `O=C(O)c1cccc(-n2cccc2/C=C2/NC(=O)N(c3cccc(Cl)c3)C2=O)c1`: the Potency entry in experiment [1] is “inactive”.

As for `O=C(Cc1nnc(-c2ccncc2)s1)Nc1ccc(F)c(C(F)(F)F)c1`, in experiment [1], the Potency entry is “inactive”.

In the case of `CC(Nc1ncnc2ccc(-c3ccc4c(c3)OCO4)cc12)c1ccco1` (stereo not drawn), in experiment [1], the Potency entry is “inactive”.

In the case of `COc1ccc(CC(NC(C)=O)C(=O)O)cc1` (stereo not drawn), in experiment [1], the Potency entry is “inactive”.

With `Cc1ccc(N2CCN(C(=S)Nc3cc(C)ccn3)CC2)cc1`, in experiment [1], the Potency result is “inactive”.

For `COCCNc1ccc(NC(=O)c2cccs2)cn1`, the Potency entry in experiment [1] was “inactive”.

Take `O=C1c2ccccc2C(=O)N1c1ccc2ccccc2n1`: the Potency result in experiment [1] was “inactive”.

Take `Cc1c(C(=O)O)[nH]c2c1C(=O)CC(c1ccco1)C2` (stereo not drawn): the Potency entry in experiment [1] is “inactive”.

With `COc1cccc(CNc2ccc(S(=O)(=O)Nc3cccs3)cc2)c1O`, in experiment [1], the activity change, negative = inhibition is -2.44% [at 11.2 µM]. Also, the Potency in experiment [2] was 634 nM (active).

With `CCC/C=C/c1cc2c(C=O)c(O)c(CC=C(C)C)cc2o1`, the Potency result in experiment [1] was “inactive”.

On to `O=c1c2ccc(-c3cn[nH]c3)cc2nc2sc(Nc3ccc4c(c3)CCC4)nn12`, for which, in experiment [1], the Potency entry is “inactive”.

Values taken from PubChem BioAssay (NCATS).
